Beta cell apopt = blocks beta cell apoptosis. INS-1E cytokine-induced death, ATP luminescence, 48 h; percent of positive-control rescue, neutral wells zero. protection from apoptosis, % (concentration not given with the values). hit rate 0.8% among 300,000;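 active = Every replicate reaches about 75%, or at least half do and their mean reaches it too, limit read from the data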;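 also: higher means more ATP so stronger rescue from cytokine killing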
Gli-Sufu block = antagonists of Gli-Sufu signaling. Sufu-KO-LIGHT fibroblasts, Gli luciferase reporter luminescence. inhibition, % at 5 µM. hit rate 0.74% among 340,000;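 active = inhibition above about 55%, limit read from the data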
Mdm2-MdmX inh = inhibitors of human Mdm2/MdmX interaction. O15151+Q00987. SaOS-2 split-luciferase Mdm2/MdmX complementation, luminescence. inhibition, % at 8 µM. hit rate 3% among 330,000. AID 485346;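 active = inhibition of at least 50% at 8 µM in the primary screen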
Target sequence (O15151 whole entry, looked up): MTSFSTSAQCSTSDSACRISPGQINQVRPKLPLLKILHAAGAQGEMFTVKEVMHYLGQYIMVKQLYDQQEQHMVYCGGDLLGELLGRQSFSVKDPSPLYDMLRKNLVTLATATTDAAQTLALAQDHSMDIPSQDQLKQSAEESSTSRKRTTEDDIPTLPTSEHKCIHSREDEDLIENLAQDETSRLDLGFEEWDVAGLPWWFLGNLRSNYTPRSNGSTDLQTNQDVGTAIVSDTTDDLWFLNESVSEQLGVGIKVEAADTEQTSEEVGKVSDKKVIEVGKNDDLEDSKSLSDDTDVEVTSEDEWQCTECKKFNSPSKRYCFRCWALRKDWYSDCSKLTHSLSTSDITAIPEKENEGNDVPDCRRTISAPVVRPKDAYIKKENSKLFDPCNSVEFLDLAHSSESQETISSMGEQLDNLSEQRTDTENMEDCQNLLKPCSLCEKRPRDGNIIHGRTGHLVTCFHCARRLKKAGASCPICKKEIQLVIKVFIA
Target sequence (Q00987 whole entry, looked up): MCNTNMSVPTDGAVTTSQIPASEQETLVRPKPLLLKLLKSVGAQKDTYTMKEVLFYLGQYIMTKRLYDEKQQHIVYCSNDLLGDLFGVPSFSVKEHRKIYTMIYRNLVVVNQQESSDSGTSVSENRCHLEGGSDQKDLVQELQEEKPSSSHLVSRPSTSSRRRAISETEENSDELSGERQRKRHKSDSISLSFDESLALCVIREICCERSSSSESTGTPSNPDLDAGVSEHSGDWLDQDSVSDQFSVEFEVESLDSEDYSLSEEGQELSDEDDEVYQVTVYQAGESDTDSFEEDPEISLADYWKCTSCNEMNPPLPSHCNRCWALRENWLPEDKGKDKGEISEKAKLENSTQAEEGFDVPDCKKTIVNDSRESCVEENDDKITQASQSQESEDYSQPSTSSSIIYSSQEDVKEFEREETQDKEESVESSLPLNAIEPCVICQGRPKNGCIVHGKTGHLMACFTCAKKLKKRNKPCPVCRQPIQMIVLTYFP
697 NFkB inh = lowers PMA/ionomycin-induced NF-kB signal in 697 B cells; 697 B-cell NF-kB luciferase reporter, 16 h; inhibition, % at 4 µM; hit rate 0.33% among 330,000; in the data active = inhibition above about 35%
Jurkat NFkB inh = inhibitors of the PMA/ionomycin-induced NF-kB reporter in Jurkat cells; inhibition, % at 4 µM; hit rate 0.53% among 330,000; PMA/ionomycin-induced NF-kB luciferase reporter, luminescence; AID 435003; in the data active = inhibition above about 50%
Jurkat NFkB conf = inhibitors of the PMA/ionomycin-induced NF-kB reporter in Jurkat cells, retest. AID 435020. hit rate 27% among 2,700. shares compounds with Jurkat NFkB inh. Jurkat NF-kB luciferase, 16 h. inhibition, % at 4 µM;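 active = inhibition reaching about 45% at 4 µM in either replicate, limit read from the data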
697 NFkB conf = inhibitors of the PMA/ionomycin-induced NF-kB reporter in 697 B cells, retest; AID 449746; 697 B-cell NF-kB luciferase, 16 h; hit rate 35% among 2,000; inhibition, % at 4 µM; shares compounds with 697 NFkB inh; in the data active = inhibition mostly above about 28%, no sharp cut-off; inactive = mostly below about 22%
Mdm2-MdmX conf = confirmation of human Mdm2/MdmX interaction inhibitors; shares compounds with Mdm2-MdmX inh; Mdm2-MdmX binding, luminescent assay; inhibition, % at 8 µM; hit rate 55% among 10,000; AID 489028; in the data active = inhibition above about 40%
Full FLuc ctr = inhibits full-length luciferase, flagging false Mdm2/MdmX hits; inhibition, % at 8 µM; AID 504607; SaOS-2 full-length luciferase counterscreen, luminescence; hit rate 77% among 6,200; shares compounds with Mdm2-MdmX inh;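 active = mean inhibition at 8 µM reaching about 37%, which flags the compound as non-specific, limit read from the data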;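 also: p53-null SaOS-2 cells with luciferase driven by a doxycycline-inducible promoter; compound on cells about two nights before reading with doxycycline added after day one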
Gli antag conf = confirmation of Gli-SUFU pathway antagonists; shares compounds with Gli-Sufu block; Sufu-KO-LIGHT cells, Gli luciferase reporter, luminescence; inhibition, % at 5 µM; hit rate 40% among 2,500; AID 602428;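 active = mean inhibition at 5 µM reaching about 45%, limit read from the data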
Gli cytotox = counter-screen for Gli-SUFU antagonists: cytotoxicity; shares compounds with Gli-Sufu block; Sufu-KO-LIGHT cells cytotoxicity, ATP luminescence; cytotoxicity, % at 5 µM; hit rate 32% among 2,500; AID 651994;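 active = mean cytotoxicity at 5 µM above about 25%, limit read from the data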;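 also: cells exposed to compound overnight for roughly 16 to 18 hours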
Wnt3a cs = inhibits Wnt3a reporter, counter-screen for Gli-SUFU antagonists; inhibition, % at 6.25 µM; hit rate 20% among 2,500; shares compounds with Gli-Sufu block; AID 651995; Wnt-LIGHT cells, Wnt3a-driven luciferase reporter, luminescence;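 active = mean inhibition above about 25%, limit read from the data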
Of the large screens only hits and unclear results are named; the others gave an inactive call (follow-up assays come after a bar, where shown). In the library only some 4% were active in any assay of this set; here they are far more common.

Cc1ccc(S(=O)(=O)N2CCN(C(=O)/C=C/c3ccccc3)CC2)cc1C	none (no result: Beta cell apopt)
CC1Cc2ccccc2N1C(=O)/C=C/c1cccc(F)c1 (configuration not stated)	none (no result: Beta cell apopt) | Jurkat NFkB conf inactive
CCOc1ccc(Cl)cc1S(=O)(=O)n1cnc2ccccc21	none
Cc1ccc(S(=O)(=O)Cn2nnnc2C(C(C)C)N2CCC(O)CC2)cc1 (configuration not stated)	none
O=S(=O)(NCc1ccncc1)c1ccc(Br)s1	Beta cell apopt 115.9, Gli-Sufu block 70.4, 697 NFkB inh 51.2 | 697 NFkB conf 44.8 | Gli antag conf 63.9 | Gli cytotox 44.1 | Wnt3a cs 45.9
COc1ccc(/C=N/NC(=O)c2cccnc2)cc1COc1ccc([N+](=O)[O-])c(C)c1	Mdm2-MdmX inh 52.4, Jurkat NFkB inh 57.4 | Jurkat NFkB conf inactive | Mdm2-MdmX conf 54.6 | Full FLuc ctr 47.7
CC(C)(C)[C@H]1COC(=O)[C@H](NC(=O)OCC2c3ccccc3-c3ccccc32)C/C=C\C[C@@H](CC(=O)N[C@H](CO)Cc2ccccc2)C(=O)N1	none
O=C(Cn1cnc2ccccc2c1=O)NCCCN1CCCC1=O	none
CCN1C(=O)/C(=C2\SC(=S)N(NC(=O)c3cccnc3)C2=O)c2ccccc21	none
COc1ccc2cc(C3=CCCCC3)ncc2c1	none | Jurkat NFkB conf inactive
Nc1cccc2c1C(=O)N(CCOc1ccccc1F)C2=O	none | Jurkat NFkB conf inactive | 697 NFkB conf inactive
Cc1cc(N2CCC(C)CC2)nc(NCc2ccccc2)n1	Beta cell apopt 100.7, Mdm2-MdmX inh 79.9, Jurkat NFkB inh 53.3 | Jurkat NFkB conf inactive | Mdm2-MdmX conf 51.5 | Full FLuc ctr 39.5 | Gli antag conf inactive | Gli cytotox 31.2 | Wnt3a cs inactive
CCOc1ccc(-n2c(-c3ccccc3)c[n+]3c2CCCCC3)cc1	Beta cell apopt 98.8, Gli-Sufu block 86.2, 697 NFkB inh 62.6 | 697 NFkB conf 63.8 | Gli antag conf 90.0 | Gli cytotox 25.4 | Wnt3a cs 40.0
Cc1cc(N2CCN(c3nc4ccccc4s3)CC2)n2ncnc2n1	Beta cell apopt 87, Gli-Sufu block 71, 697 NFkB inh 54, Jurkat NFkB inh 62 | Jurkat NFkB conf 54 | 697 NFkB conf 42 | Gli antag conf 66 | Gli cytotox 38 | Wnt3a cs inactive
CCOc1ccc(C(C)=O)cc1CN1C(=O)NC2(CCCCCCC2)C1=O	none
COc1cc(CSc2nnnn2-c2ccc(C)cc2)cc(OC)c1OC	Beta cell apopt 102, Gli-Sufu block 69, 697 NFkB inh 44, Jurkat NFkB inh 59 | Jurkat NFkB conf 60 | 697 NFkB conf 47 | Gli antag conf 68 | Gli cytotox 27 | Wnt3a cs 40
O=C(N/N=C/c1ccc(O)cc1)c1[nH]c2ccc(Br)cc2c1-c1ccccc1	Gli-Sufu block 63, Mdm2-MdmX inh 67, Jurkat NFkB inh 60 | Jurkat NFkB conf inactive | Mdm2-MdmX conf 56 | Full FLuc ctr 92 | Gli antag conf 63 | Gli cytotox 72 | Wnt3a cs inactive
C/C(=N\Nc1nncc2ccccc12)c1ccc(C(C)(C)C)cc1	none
CC1CN(S(=O)(=O)c2ccc(C(=O)Nc3nc(-c4cc5ccccc5o4)cs3)cc2)CC(C)O1 (configuration not stated)	Gli-Sufu block 75.4, Mdm2-MdmX inh 76.1, 697 NFkB inh 74.2 | 697 NFkB conf 51.4 | Mdm2-MdmX conf inactive | Gli antag conf 79.4 | Gli cytotox inactive | Wnt3a cs 30.1
Cc1oc(-c2ccccc2)cc1C(=O)Nc1ccc(N(C)C)cc1	none
O=C(NCc1ccccc1)C1CCCN(C(=O)NCc2ccccc2)C1 (configuration not stated)	none
Cc1[nH]c(=O)c(S(=O)(=O)c2ccccc2)c(C)c1Cl	none
Clc1ccc(-c2nnc(-c3ccccc3)o2)c(Cl)c1	none | Jurkat NFkB conf inactive
CN(C)CCCNC(=O)c1cc(C(=O)c2c(Cl)cccc2Cl)c[nH]1	none
COc1cc(-c2nc(C(=O)NC3CCCCC3)cc3c2[nH]c2ccccc23)cc(OC)c1OC	none (no result: Beta cell apopt)
O=C(Nc1cccc(O)c1)c1cc(-c2cccs2)on1	none | Jurkat NFkB conf inactive
Cc1cc(C)c(C#N)c(SCc2nnc(-c3ccccc3)o2)n1	Gli-Sufu block 70.0, Mdm2-MdmX inh 84.8 | 697 NFkB conf inactive | Mdm2-MdmX conf 90.9 | Full FLuc ctr 49.0 | Gli antag conf 82.7 | Gli cytotox 34.7 | Wnt3a cs 96.2
COc1ccccc1NC(=O)NC1(C(=O)NCC2CCCO2)CCCCC1 (configuration not stated)	none
O=[N+]([O-])c1ccccc1/C=C/c1ccc2ccccc2n1	none | Jurkat NFkB conf inactive
Cc1cnc(NC(=O)c2cc3c(s2)CCCC3)s1	none | 697 NFkB conf inactive
COc1ccc(CN2CCC(C(=O)Nc3ccc(Oc4cccnc4)cc3)CC2)c(C)c1C	Gli-Sufu block 60, Mdm2-MdmX inh 74, Jurkat NFkB inh 54 | Jurkat NFkB conf inactive | Mdm2-MdmX conf inactive | Full FLuc ctr 53 | Gli antag conf inactive | Gli cytotox inactive | Wnt3a cs inactive
Cc1ccc(OCCN2CCN(c3ncnc4sc(C)c(C)c34)CC2)cc1	Beta cell apopt 113.7, Gli-Sufu block 73.0, 697 NFkB inh 43.2, Jurkat NFkB inh 67.3 | Jurkat NFkB conf 66.1 | 697 NFkB conf 55.8 | Gli antag conf 73.3 | Gli cytotox 31.0 | Wnt3a cs inactive
O=C(Nc1ccccn1)c1sc2cccc(F)c2c1Cl	none | Jurkat NFkB conf inactive
c1ccc(-c2cc(-c3ccccc3)on2)cc1	none | Jurkat NFkB conf inactive
COc1ccc(-n2c(-c3ccc(Cl)cc3)c[n+]3c2CCc2ccccc2-3)cc1	Beta cell apopt 110.3, Gli-Sufu block 84.6, 697 NFkB inh 56.2 | 697 NFkB conf 91.6 | Gli antag conf 86.5 | Gli cytotox 28.2 | Wnt3a cs inactive
C=C(C(=O)c1ccccc1)C(C(=C)C(=O)c1ccccc1)c1ccc(OC)cc1	Beta cell apopt 110.8, Mdm2-MdmX inh 97.7, Jurkat NFkB inh 55.6 | Jurkat NFkB conf inactive | 697 NFkB conf inactive | Mdm2-MdmX conf 98.7 | Full FLuc ctr 50.4
Cc1cccc(NS(=O)(=O)c2cccc(C(=O)NCC(C)(C)N3CCOCC3)c2)c1	none
Fc1ccc2[nH]c3c(N4CCc5ccccc5C4)ncnc3c2c1	Beta cell apopt 127.3, Gli-Sufu block 77.2, Mdm2-MdmX inh 56.9, Jurkat NFkB inh 50.1 | Jurkat NFkB conf 62.6 | Mdm2-MdmX conf inactive | Gli antag conf 79.4 | Gli cytotox 34.3 | Wnt3a cs inactive
O=C(NC(=S)Nc1ccc2c(c1)OCCO2)c1ccccc1	none | Jurkat NFkB conf inactive
O=C(Nc1cccnc1)c1cc2c(ccc3ccccc32)o1	none | Jurkat NFkB conf inactive
CN(C)CCNC(=O)C(=O)Nc1ccc2c(c1)N(S(=O)(=O)c1cccs1)CCC2	Mdm2-MdmX inh 51.3, Jurkat NFkB inh 64.7 | Jurkat NFkB conf inactive | Mdm2-MdmX conf 72.0 | Full FLuc ctr 61.5
CC1CCCCC1NCC(=O)NCc1ccc(F)cc1 (configuration not stated)	none
O=C(c1ccccc1)n1ccc(-c2cnc(-c3ccccc3)s2)n1	none (no result: Beta cell apopt) | Jurkat NFkB conf inactive
CCN1CCN(Cc2ccc(NC(=O)c3ccc(C)c(NC(=O)C4=NN(c5ccccc5)C(=O)C4)c3)cc2C(F)(F)F)CC1	none
O=C(Nc1ccc(-c2nc3cccnc3s2)cc1)c1ccco1	none | Jurkat NFkB conf inactive
COC(=O)N=Nc1c(O)[nH]c2ccc(Br)cc12	none
COc1ccc(C(=O)NC(=O)CSc2n[nH]c(N)n2)cc1	none

Screening results as filed in PubChem.
